The results in this text go back to PubChem BioAssay.

The source made the active and inactive calls.

Assay [1] relates to Human papillomavirus type 1a protein E7 (residues 44-93). The assay is described as follows: small molecules binding HPV E7 44-93 – biochemical, small-molecule microarray, residues 44-93, 635 nm fluorescence, primary screen (AID 1108).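 Further: E7 fragment applied at 1 µg/mL in TBST for 1 h at 4 C; score combines spot fluorescence with its signal to noise ratio.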 Particulars: fluorescence 635 nm, higher = more signal.
A short description of assay [2]: hepatitis C replication reporter changes, two-sided – Huh7 cells, luciferase reporter, HCV replication inhibitor project, primary screen (AID 1109).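 Further: huh7 hepatoma cells harbouring a luciferase neomycin HCV replicon reporter; luciferase luminescence as measure of HCV replicon replication; test concentration not given here.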 Particulars: Huh7 HCV replicon luciferase reporter, 48 h; higher = more signal.
Assay [3] concerns the target Left-right determination factor 2 (Homo sapiens) (UniProt O00292). The assay is described as follows: small molecules binding LEFTY2 protein – biochemical, small-molecule microarray, 635 nm fluorescence scan, primary screen (AID 1110). To be noted: higher = more signal.
Assay [4] concerns the target Calmodulin-1 (Homo sapiens) (UniProt P0DP23). The assay can be described thus: small molecules binding calmodulin-1 with EGTA – biochemical, small-molecule microarray, Cy5-labelled CALM1, profiling panel (AID 1111).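 Further: labelled calmodulin applied in Tris saline Tween buffer holding calcium plus EGTA and DTT.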 Particulars: Cy5-CALM1 binding fluorescence, higher = more signal.
The target is the same in assay [5]. The assay is described as follows: small molecules binding Ca-loaded calmodulin-1 – biochemical, small-molecule microarray, Cy5-labelled CALM1, plus calcium, artefact control for SMM control-protein annotation, profiling panel (AID 1112).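 Further: score merges spot fluorescence with signal to noise from triplicate slides.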 Particulars: Cy5-CALM1 binding fluorescence, higher = more signal.
A short description of assay [6]: probe aWnt5a binding to arrayed compounds – biochemical, biotinylated probe, 635/667 nm fluorescence, primary screen (AID 1113).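 Further: score merges 667 nm fluorescence intensity with signal-to-noise per printed feature.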 To be noted: small-molecule microarray, higher = more signal.
Assay [7] is described as follows: probe aShh binding to arrayed compounds – biochemical, biotinylated probe, 635/667 nm fluorescence, primary screen (AID 1114).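 Further: probe is biotin-labelled aShh protein from a stem cell growth factor screen; measures binding of labelled protein to compounds printed on the slide; score merges feature fluorescence at 667 nm with signal-to-noise.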 To be noted: small-molecule microarray, higher = more signal.
Assay [8] can be described thus: probe aNog binding to arrayed compounds – biochemical, biotinylated probe, 635/667 nm fluorescence, primary screen (AID 1115).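 Further: probe is biotinylated aNog protein used at 0.15 µg/mL for 1 h at 4 C; z-score combines 667 nm fluorescence of each spot with its signal to noise.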 Particulars: small-molecule microarray, higher = more signal.
The target of assay [9] is Torsin-1A-interacting protein 1 (Homo sapiens) (UniProt Q5JTV8). The assay can be described thus: compound microarray binding of lysate hLAP1 – cell lysate, small-molecule microarray, COS7 lysate, 635/667 nm fluorescence, primary screen (AID 1116). Particulars: 635 nm fluorescence, higher = more signal.
Assay [10] addresses Alpha-bungarotoxin (Bungarus multicinctus) (UniProt P60615). The assay can be described thus: compounds binding labelled alpha-BTX control protein – biochemical, small-molecule microarray, Alexa647 label, 635/667 nm fluorescence, artefact control for SMM control protein annotation, profiling panel (AID 1117). Particulars: alpha-BTX-A647 binding fluorescence, higher = more signal.

Another assay addresses Albumin (Bos taurus) (UniProt P02769). The assay can be described thus: compounds binding labelled BSA control protein – biochemical, small-molecule microarray, Alexa647 label, 635/667 nm fluorescence, artefact control for SMM control protein annotation, profiling panel (AID 1118).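 Further: score merges 667 nm emission intensity and signal-to-noise per printed compound spot.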 Particulars: BSA-A647 binding, fluorescence 635 nm, higher = more signal.
Assay [11] is described as follows: probe aXIP binding to arrayed compounds – biochemical, NeuroSMM set, 635/667 nm fluorescence, primary screen (AID 1119).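 Further: probe is the protein aXip251-270 applied at 1 µg/mL to compound-printed slides; binding of probe to printed compounds measured as 667 nm fluorescence plus signal to noise.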 To be noted: small-molecule microarray, higher = more signal, called active from +8 up or from −8 down.
A short description of assay [12]: probe aNOTCH3 binding on compound microarray – biochemical, small-molecule microarray, 635/667 nm fluorescence, primary screen (AID 1120).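 Further: probe is a biotin-tagged antibody raised against NOTCH3 rather than NOTCH3 protein; score merges spot fluorescence near 667 nm with spot signal to noise.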 To be noted: higher = more signal.
A short description of assay [13]: probe aNOTCH2 binding on compound microarray – biochemical, small-molecule microarray, 635/667 nm fluorescence, primary screen (AID 1121).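 Further: score merges feature fluorescence read at 667 nm with its signal to noise.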 Particulars: higher = more signal.
For assay [14], the target named is Carbonic anhydrase 2 (Homo sapiens) (UniProt P00918). The assay can be described thus: compounds binding carbonic anhydrase 2 – biochemical, small-molecule microarray, Alexa647-labelled CAII, profiling panel (AID 1122). Particulars: CAII-A647 binding fluorescence, higher = more signal.
Assay [15] can be described thus: COS7 lysate on small-molecule microarray, probe aHis, 635 nm (AID 1123).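 Further: z-score combines 667nm fluorescence intensity with signal-to-noise per printed compound spot.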 To be noted: COS7 cell lysate, fluorescence, higher = more signal.
Assay [16] in a line: probe aLAP1 signal on lysate-treated microarray – cell lysate, small-molecule microarray, COS7 lysate, primary screen (AID 1124).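 Further: lysate comes from COS7 cells expressing LAP1 and is applied at 0.3 µg/mL; score merges spot fluorescence near 667 nm with signal-to-noise over triplicate slides.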 To be noted: probe aLAP1, fluorescence, higher = more signal.
Another assay deals with Sam68 (KHDRBS1). The assay can be described thus: compounds binding KHDRBS1 protein – biochemical, small-molecule microarray, 635 nm fluorescence, primary screen (AID 1125).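 Further: score merges 667 nm channel intensity with signal to noise over triplicate slides.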 Particulars: higher = more signal.
Assay [17] relates to Chordin-like protein 2 (CHRDL2). The assay can be described thus: compounds binding chordin-like 2 – biochemical, small-molecule microarray, 635 nm fluorescence, primary screen (AID 1126).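 Further: printed compound slides probed with Chrdl2 protein at 4 µg/mL for 1 h at 4 C; score merges 667 nm emission intensity with signal to noise over three replicate slides.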 Particulars: fluorescence 635 nm, higher = more signal.
Assay [18] deals with Concanavalin-A (Canavalia ensiformis) (UniProt P02866). The assay can be described thus: compounds binding concanavalin A lectin – biochemical, small-molecule microarray, Alexa647 label, 635 nm, artefact control for SMM control protein annotation, primary screen (AID 1127).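 Further: z combines 667 nm emission intensity with signal-to-noise across three replicate slides.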 Particulars: ConA-A647 binding fluorescence, higher = more signal.
Sequence of Concanavalin-A (Canavalia ensiformis) (P02866 whole entry, looked up): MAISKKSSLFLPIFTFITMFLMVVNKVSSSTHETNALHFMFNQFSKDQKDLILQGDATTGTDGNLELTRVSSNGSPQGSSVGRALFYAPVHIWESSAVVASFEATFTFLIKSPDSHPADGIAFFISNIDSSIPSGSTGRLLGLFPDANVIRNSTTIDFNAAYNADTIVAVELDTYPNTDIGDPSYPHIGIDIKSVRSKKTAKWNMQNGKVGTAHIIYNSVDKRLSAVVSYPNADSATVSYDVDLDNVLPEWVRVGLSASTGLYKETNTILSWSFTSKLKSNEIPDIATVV

Sequence of Alpha-bungarotoxin (Bungarus multicinctus) (P60615 whole entry, looked up): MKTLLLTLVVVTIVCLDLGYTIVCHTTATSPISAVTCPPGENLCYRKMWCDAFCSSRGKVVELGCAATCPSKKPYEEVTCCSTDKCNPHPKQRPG
Sequence of Torsin-1A-interacting protein 1 (Homo sapiens) (Q5JTV8 whole entry, looked up): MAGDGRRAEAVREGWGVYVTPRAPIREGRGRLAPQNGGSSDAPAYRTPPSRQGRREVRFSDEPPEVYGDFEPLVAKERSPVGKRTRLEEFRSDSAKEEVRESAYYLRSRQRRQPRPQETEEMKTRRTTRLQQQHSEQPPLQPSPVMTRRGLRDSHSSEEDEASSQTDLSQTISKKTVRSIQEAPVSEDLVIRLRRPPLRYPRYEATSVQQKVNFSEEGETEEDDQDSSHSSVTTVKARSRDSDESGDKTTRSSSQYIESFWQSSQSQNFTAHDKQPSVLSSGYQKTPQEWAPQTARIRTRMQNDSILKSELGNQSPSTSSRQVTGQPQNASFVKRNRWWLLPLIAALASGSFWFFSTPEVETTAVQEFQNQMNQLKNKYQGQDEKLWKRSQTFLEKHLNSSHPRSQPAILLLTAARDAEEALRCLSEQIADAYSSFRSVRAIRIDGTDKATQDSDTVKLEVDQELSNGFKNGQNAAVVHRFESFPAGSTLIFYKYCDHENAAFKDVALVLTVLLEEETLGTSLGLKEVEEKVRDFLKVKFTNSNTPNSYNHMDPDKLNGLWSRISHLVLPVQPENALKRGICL
Sequence of Albumin (Bos taurus) (P02769 whole entry, looked up): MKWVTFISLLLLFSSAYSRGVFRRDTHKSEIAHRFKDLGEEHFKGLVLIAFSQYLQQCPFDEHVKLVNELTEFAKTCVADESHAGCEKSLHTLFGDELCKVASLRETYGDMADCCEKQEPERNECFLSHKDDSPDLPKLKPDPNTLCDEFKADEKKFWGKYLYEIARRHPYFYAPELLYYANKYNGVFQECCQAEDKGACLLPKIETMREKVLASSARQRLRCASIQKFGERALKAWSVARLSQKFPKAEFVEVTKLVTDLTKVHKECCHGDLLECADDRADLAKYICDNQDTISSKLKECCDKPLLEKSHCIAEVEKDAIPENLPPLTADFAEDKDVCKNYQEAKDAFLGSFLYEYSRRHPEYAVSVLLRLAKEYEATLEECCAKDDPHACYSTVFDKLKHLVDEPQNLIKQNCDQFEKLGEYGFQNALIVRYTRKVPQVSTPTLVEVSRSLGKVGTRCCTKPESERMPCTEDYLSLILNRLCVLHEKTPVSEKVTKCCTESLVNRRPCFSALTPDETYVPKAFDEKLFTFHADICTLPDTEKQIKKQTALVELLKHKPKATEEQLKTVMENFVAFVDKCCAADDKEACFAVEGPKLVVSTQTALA
Sequence of Left-right determination factor 2 (Homo sapiens) (O00292 whole entry, looked up): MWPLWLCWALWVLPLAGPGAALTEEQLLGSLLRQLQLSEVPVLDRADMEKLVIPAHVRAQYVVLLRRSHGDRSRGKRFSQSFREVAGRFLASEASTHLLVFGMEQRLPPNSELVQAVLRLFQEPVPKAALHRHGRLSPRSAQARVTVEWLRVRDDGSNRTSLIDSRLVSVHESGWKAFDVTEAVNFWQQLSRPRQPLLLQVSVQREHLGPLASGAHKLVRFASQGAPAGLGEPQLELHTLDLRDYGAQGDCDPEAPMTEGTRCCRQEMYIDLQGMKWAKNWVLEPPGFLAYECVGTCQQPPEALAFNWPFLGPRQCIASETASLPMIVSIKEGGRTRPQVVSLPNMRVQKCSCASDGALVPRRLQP

Turning to `COC(=O)c1c(CC[C@@H](CO)NC(=O)N[C@H](Cn2cc(-c3cncn3C)nn2)C(C)C)oc(C(C)=O)c1C(=O)OC`, the composite z-score in [1] is 0.873; in assay [3], 0.332; in assay [4], -0.055; in assay [5] it was -0.333; in assay [6], -0.1; in assay [7], -0.2. Further, the composite z-score in assay [8] is 0.0668; in assay [9] it was 0.542; in [10] it was -0.115; with Albumin (Bos taurus), 0.697; in assay [12], -0.0647; in [13], -0.11. The composite z-score in [14] is 0.514; in [15], 0.651; in [16], 0.203; in the assay with Sam68 (KHDRBS1) it was 1.27; in assay [17], 0.0779; in assay [18], 1.07. The molecule also showed a z-score in assay [2] of 0.0688. Moreover, the composite Z-score in [11] was 0.24 (inactive).
In the case of `C=CC[C@]1(C(=O)N2CCCCC2)N=C(c2ccc(OCCCO)cc2)O[C@H]1c1ccccc1N=[N+]=[N-]`, the composite z-score in assay [1] is 0.796; in [3] it was 0.218; in assay [4], 2.16; in [5], 0.994; in assay [6], 0.0327; in assay [7], 0.195. The composite z-score in assay [8] was -0.174; in assay [9], 1.85; in assay [10], 2.28; with Albumin (Bos taurus) it was 0.947; in [12], 0.486; in assay [13], 0.284. For the same molecule, the composite z-score in assay [14] is 0.789; in [15] it was 2.81; in [16], 0.941; in the assay with Sam68 (KHDRBS1) it was 1.3; in [17], -0.154; in [18], 1.13. The same molecule gave a z-score in assay [2] of -0.668. Moreover, in assay [11], the composite Z-score was 0.103 (inactive).
As to `CC(C)[Si](OCCCNS(=O)(=O)c1ccc(Br)cc1)(C(C)C)C(C)C`, the composite z-score was 0.186 in assay [1]; 0.76 in [3]; 1.19 in [4]; -0.371 in assay [5]; 0.037 in [6]; -0.0553 in [7]. Further, the composite z-score is 0.0379 in assay [8]; 0.928 in [9]; -0.249 in [10]; 0.406 with Albumin (Bos taurus); 0.107 in [12]; -0.0877 in [13]. For the same molecule, the composite z-score in assay [14] was determined as 0.0774; in [15] it was 0.468; in [16], 0.194; with Sam68 (KHDRBS1) it was 1.33; in [17], 0.29; in [18] it was 1.08. Further, the z-score in [2] was -2.89. Moreover, the composite Z-score in assay [11] was -0.495 (inactive).
Regarding `CCCNC(=O)[C@@H]1c2ccccc2C(=O)N(Cc2cc(F)cc(C(F)(F)F)c2)[C@H]1c1ccc(CO)cc1`, the composite z-score in [1] was 0.0588; in assay [3] it was 0.498; in assay [4], 1.04; in assay [5] it was -0.263; in assay [6], 0.0079; in assay [7] it was 0.188. Moreover, the composite z-score is -0.154 in assay [8]; 1.44 in assay [9]; 1.21 in assay [10]; -0.0179 with Albumin (Bos taurus); 0.193 in assay [12]; 0.171 in assay [13]. The composite z-score was 0.584 in assay [14]; 2.2 in assay [15]; -0.273 in assay [16]; 1.3 with Sam68 (KHDRBS1); 0.341 in [17]; 1.14 in assay [18]. In [2], this molecule registered a z-score of -0.901. In addition, in [11], the composite Z-score is 0.457 (inactive).
Regarding `C=C[C@H](OC)[C@@H](OC(=O)Nc1ccc(SC)cc1)c1ccc(O)c(F)c1`, the composite z-score in [1] was 0.998; in assay [3], -0.367; in assay [4], 0.0665; in [5], -0.0093; in assay [6], -0.0486; in assay [7], 0.0008. Moreover, the composite z-score in assay [8] is -0.443; in assay [9], 1.31; in assay [10], 0.358; in the assay with Albumin (Bos taurus), 0.661; in assay [12], 0.0864; in assay [13] it was -0.182. Moreover, the composite z-score in assay [14] is 0.699; in assay [15], 2.82; in assay [16], 0.694; in the assay with Sam68 (KHDRBS1), 1.24; in [17], -0.267; in assay [18], 0.187. In [2], the z-score was found to be 3.8. In addition, the composite Z-score in assay [11] is 1.13 (inactive).
As to `COC(=O)Cn1c(C(=O)N2CCCC2)cc2c1C[C@H]1CN(C(=O)c3ccccc3)[C@@](Cc3ccc(OC)cc3)(C(=O)OC)[C@@H]21`, the composite z-score was 1.44 in assay [1]; -0.304 in assay [3]; 1.55 in [4]; 0.367 in assay [5]; 0.129 in assay [6]; 0.593 in assay [7]. Besides, the composite z-score in assay [8] was determined as 1.83; in assay [9], 0.478; in assay [10] it was 0.841; with Albumin (Bos taurus) it was 0.92; in assay [12], 0.707; in [13], 0.375. In addition, the composite z-score in assay [14] was 0.587; in [15] it was 2.68; in assay [16] it was -0.268; in the assay with Sam68 (KHDRBS1), 0.931; in assay [17] it was 0.207; in assay [18], 0.73. Also, in [2], the z-score was -1.21. The composite Z-score in [11] is 1.09 (inactive).
